Experimental findings from the supplement of paper PMC3842684 are described below.

For one experiment, the system named is P. falciparum NF54-pfs16-GFP early (I-III) stage gametocytes. The experiment can be described thus: relative % inhibition of viable gametocyte number; higher = more gametocytocidal. The note with it: 0.5 µM; stage: early (I-III) gametocyte; incubation 72 h. The gist of the method: (§1)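 Magnet-isolated NF54 pfs16-GFP gametocytes at early (I/IIa, day 2) or late (day 8) stage were exposed to compound at 5 or 0.5 µM for 72 h at 37°C, 5% CO2, 5% O2, at 10% parasitaemia and 0.1% haematocrit. Elongated GFP objects with MitoTracker Red signal above cut-off were counted as viable by confocal imaging. Relative inhibition was normalised to in-plate vehicle and positive-control wells.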
As to `Oc1ccc(C(=C(Cl)Cl)c2ccc(O)cc2)cc1`, the relative % inhibition is -6.22%.

As to `O=C(CCc1ccco1)NC1CCN(CC2(c3ccc(Cl)cc3)CCC2)CC1`, the relative % inhibition was -4.87%.

For the compound `CN(N=O)C1=C(NC2CCCCC2)C(=O)c2ccccc2C1=O`, the relative % inhibition was 34.8%.

Regarding `CCOc1c(Cl)cc(CNC(C)C(O)c2ccccc2)cc1OC` (stereo unspecified), the relative % inhibition is -16.9%.

Take `CCOc1cc(CNC(C)C(O)c2ccccc2)cc(Cl)c1OCC` (stereo unspecified): the relative % inhibition was -15.8%.

With `Oc1ccc(Br)cc1CN1CCN(Cc2cccc(F)c2)CC1`, the relative % inhibition is -1.27%.

For `COc1cc(CNCCc2ccc(Cl)cc2)cc(OC)c1O`, the relative % inhibition stood at 9.61%.

As to `CCCc1cc(O)c2c3c(c(=O)oc2c1)CN(C)CC3`, the relative % inhibition turned out to be 38.5%.

Consider `CCCCCCc1cc(O)c2c3c(c(=O)oc2c1)CCC(C)C3` (stereo unspecified), for which the relative % inhibition is -14.4%.

With `Oc1ccc(Br)cc1CN1CCN(Cc2ccc(Cl)cc2)CC1`, the relative % inhibition came out at 12.1%.

`C=CC12CCN(CC1)C(C(O)c1ccnc3ccc(OC)cc13)C2` (stereo unspecified): the relative % inhibition amounted to 91.6%.

On to `COc1ccc(CN2CCN(Cc3ccccc3)CC2)c(O)c1`, for which the relative % inhibition is -13.8%.

The experiment is the same for the next values; noted with them: 5 µM; stage: early (I-III) gametocyte; incubation 72 h.
`Oc1ccc(C(=C(Cl)Cl)c2ccc(O)cc2)cc1`: the relative % inhibition stood at 29.1%.

On to `O=C(CCc1ccco1)NC1CCN(CC2(c3ccc(Cl)cc3)CCC2)CC1`, for which the relative % inhibition is 91.7%.

As for `CN(N=O)C1=C(NC2CCCCC2)C(=O)c2ccccc2C1=O`, the relative % inhibition is 10.4%.

Regarding `CCOc1c(Cl)cc(CNC(C)C(O)c2ccccc2)cc1OC` (stereo unspecified), the relative % inhibition is 71.9%.

As to `CCOc1cc(CNC(C)C(O)c2ccccc2)cc(Cl)c1OCC` (stereo unspecified), the relative % inhibition was -1.9%.

In the case of `Oc1ccc(Br)cc1CN1CCN(Cc2cccc(F)c2)CC1`, the relative % inhibition worked out at 63.9%.

As to `COc1cc(CNCCc2ccc(Cl)cc2)cc(OC)c1O`, the relative % inhibition stood at 87.4%.

On to `CCCc1cc(O)c2c3c(c(=O)oc2c1)CN(C)CC3`, for which the relative % inhibition is 91.6%.

`CCCCCCc1cc(O)c2c3c(c(=O)oc2c1)CCC(C)C3` (stereo unspecified): the relative % inhibition stood at 86.1%.

`Oc1ccc(Br)cc1CN1CCN(Cc2ccc(Cl)cc2)CC1`: the relative % inhibition stood at 88.4%.

Turning to `C=CC12CCN(CC1)C(C(O)c1ccnc3ccc(OC)cc13)C2` (stereo unspecified), the relative % inhibition turned out to be 75.8%.

As for `COc1ccc(CN2CCN(Cc3ccccc3)CC2)c(O)c1`, the relative % inhibition was -3.4%.

The subject of another experiment is P. falciparum NF54-pfs16-GFP late (IV-V) stage gametocytes. The experiment is described as above. As to conditions: 0.5 µM; stage: late (IV-V) gametocyte; incubation 72 h. The gist of the method: as §1
`Oc1ccc(C(=C(Cl)Cl)c2ccc(O)cc2)cc1`: the relative % inhibition was -1.73%.

In the case of `O=C(CCc1ccco1)NC1CCN(CC2(c3ccc(Cl)cc3)CCC2)CC1`, the relative % inhibition is 21.7%.

Consider `CN(N=O)C1=C(NC2CCCCC2)C(=O)c2ccccc2C1=O`, for which the relative % inhibition is 20.6%.

For the compound `CCOc1c(Cl)cc(CNC(C)C(O)c2ccccc2)cc1OC` (stereo unspecified), the relative % inhibition is -0.71%.

As for `CCOc1cc(CNC(C)C(O)c2ccccc2)cc(Cl)c1OCC` (stereo unspecified), the relative % inhibition stood at 32.7%.

In the case of `Oc1ccc(Br)cc1CN1CCN(Cc2cccc(F)c2)CC1`, the relative % inhibition worked out at 50.4%.

For the compound `COc1cc(CNCCc2ccc(Cl)cc2)cc(OC)c1O`, the relative % inhibition is -10.8%.

As for `CCCc1cc(O)c2c3c(c(=O)oc2c1)CN(C)CC3`, the relative % inhibition is 38.3%.

Consider `CCCCCCc1cc(O)c2c3c(c(=O)oc2c1)CCC(C)C3` (stereo unspecified), for which the relative % inhibition is 69.5%.

Turning to `Oc1ccc(Br)cc1CN1CCN(Cc2ccc(Cl)cc2)CC1`, the relative % inhibition is 26.8%.

As to `C=CC12CCN(CC1)C(C(O)c1ccnc3ccc(OC)cc13)C2` (stereo unspecified), the relative % inhibition was 37.9%.

Regarding `COc1ccc(CN2CCN(Cc3ccccc3)CC2)c(O)c1`, the relative % inhibition was found to be 12.2%.
